# Laboratory results taken from article PMC5540273 (PLoS ONE, 2017).
# Where two headings read alike, the source gives them in different places.
# Tests used:
# CAMK4 = conditions: concentration: 1 μM, replicates: in singlicate; n = 1
# CAMKK1 = conditions: concentration: 1 μM, replicates: in singlicate; n = 1
# CAMKK2 = conditions: concentration: 1 μM, replicates: in singlicate; n = 1
# CASK = conditions: concentration: 1 μM, replicates: in singlicate; n = 1
# CDC2L1 = tested on: T1, CDC2L1; conditions: concentration: 1 μM, replicates: in singlicate; n = 1
# T1 construct: gene CDK11B
# CDC2L2 = conditions: concentration: 1 μM, replicates: in singlicate; n = 1
# CDC2L5 = tested on: T2, CDC2L5; conditions: n = 1
# T2 construct: gene CDK13
# CDK11 = tested on: T3, CDK11; conditions: concentration: 1 μM, replicates: in singlicate; n = 1
# T3 construct: gene CDK19
# CDK2 = conditions: concentration: 1 μM, replicates: in singlicate; n = 1
# CDK3 = conditions: concentration: 1 μM, replicates: in singlicate; n = 1
# CDK4-cyclinD1 = conditions: n = 1
# CDK4-cyclinD3 = conditions: n = 1
# CDK4 = conditions: n = 1
# CDK5 = conditions: concentration: 1 μM, replicates: in singlicate; n = 1
# CDK7 = conditions: concentration: 1 μM, replicates: in singlicate; n = 1
# CDK8 = conditions: concentration: 1 μM, replicates: in singlicate; n = 1
# CDK9 = conditions: concentration: 1 μM, replicates: in singlicate; n = 1
# CDKL1 = conditions: concentration: 1 μM, replicates: in singlicate; n = 1
# CDKL2 = conditions: concentration: 1 μM, replicates: in singlicate; n = 1
# CDKL3 = conditions: concentration: 1 μM, replicates: in singlicate; n = 1
# [1] = concentration: 1 μM, replicates: in singlicate
# 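Also: KINOMEscan kinase panel screen.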
smiles,measurement,setting,value
CNC(=O)c1ccc(C)c(-n2c(C)cc(OCc3ccc(F)cc3F)c(Br)c2=O)c1,%Inh,CAMK4,0%
same,%Inh,CAMKK1,0%
same,%Inh,CAMKK2,1%
same,%Inh,CASK,0%
same,%Inh,CDC2L1,0%
same,%Inh,CDC2L2,0%
same,%Inh,CDC2L5; [1],0%
same,%Inh,CDK11,57%
same,%Inh,CDK2,0%
same,%Inh,CDK3,15%
same,%Inh,CDK4-cyclinD1; [1],0%
same,%Inh,CDK4-cyclinD3; [1],0%
same,%Inh,CDK4; [1],0%
same,%Inh,CDK5,0%
same,%Inh,CDK7,4%
same,%Inh,CDK8,4%
same,%Inh,CDK9,0%
same,%Inh,CDKL1,91.9%
same,%Inh,CDKL2,3%
same,%Inh,CDKL3,25%
Nc1nccc(-c2c(-c3ccc(F)cc3)ncn2C2CCN(Cc3ccccc3)CC2)n1 [SB-219980],%Inh,CAMK4,13%
same,%Inh,CAMKK1,2%
same,%Inh,CAMKK2,0%
same,%Inh,CASK,0%
same,%Inh,CDC2L1,7%
same,%Inh,CDC2L2,38%
same,%Inh,CDC2L5; [1],0%
same,%Inh,CDK11,1%
same,%Inh,CDK2,0%
same,%Inh,CDK3,0%
same,%Inh,CDK4-cyclinD1; [1],0%
same,%Inh,CDK4-cyclinD3; [1],0%
same,%Inh,CDK4; [1],5%
same,%Inh,CDK5,16%
same,%Inh,CDK7,13%
same,%Inh,CDK8,0%
same,%Inh,CDK9,0%
same,%Inh,CDKL1,0%
same,%Inh,CDKL2,0%
same,%Inh,CDKL3,9%
COc1cc2ncnc(Nc3cccc(Br)c3)c2cc1OC.Cl [GI230329],%Inh,CAMK4,0%
same,%Inh,CAMKK1,20%
same,%Inh,CAMKK2,16%
same,%Inh,CASK,18%
same,%Inh,CDC2L1,0%
same,%Inh,CDC2L2,14%
same,%Inh,CDC2L5; [1],0%
same,%Inh,CDK11,0%
same,%Inh,CDK2,0%
same,%Inh,CDK3,6%
same,%Inh,CDK4-cyclinD1; [1],36%
same,%Inh,CDK4-cyclinD3; [1],0%
same,%Inh,CDK4; [1],42%
same,%Inh,CDK5,0%
same,%Inh,CDK7,0%
same,%Inh,CDK9,0%
same,%Inh,CDKL1,14%
same,%Inh,CDKL2,24%
same,%Inh,CDKL3,0%
Cc1ccc(NC(=O)Nc2ccc(Cl)cc2)cc1-c1ccc(C(=O)Nc2ccncc2)cc1 [GSK1398472],%Inh,CAMK4,0%
same,%Inh,CAMKK1,0%
same,%Inh,CAMKK2,0%
same,%Inh,CASK,21%
same,%Inh,CDC2L1,0%
same,%Inh,CDC2L2,13%
same,%Inh,CDC2L5; [1],0%
same,%Inh,CDK11,8%
same,%Inh,CDK2,0%
same,%Inh,CDK3,8%
same,%Inh,CDK4-cyclinD1; [1],0%
same,%Inh,CDK4-cyclinD3; [1],10%
same,%Inh,CDK4; [1],2%
same,%Inh,CDK5,0%
same,%Inh,CDK7,0%
same,%Inh,CDK8,8%
same,%Inh,CDK9,0%
same,%Inh,CDKL1,3%
same,%Inh,CDKL2,19%
same,%Inh,CDKL3,1%
CCn1c(-c2c(N)noc2C)nc2cnccc21 [SB-737856],%Inh,CAMK4,0%
same,%Inh,CAMKK1,13%
same,%Inh,CAMKK2,0%
same,%Inh,CASK,0%
same,%Inh,CDC2L1,0%
same,%Inh,CDC2L2,8%
same,%Inh,CDC2L5; [1],98.8%
same,%Inh,CDK11,7%
same,%Inh,CDK2,0%
same,%Inh,CDK3,0%
same,%Inh,CDK4-cyclinD1; [1],0%
same,%Inh,CDK4-cyclinD3; [1],9%
same,%Inh,CDK4; [1],0%
same,%Inh,CDK5,8%
same,%Inh,CDK7,0%
same,%Inh,CDK8,0%
same,%Inh,CDK9,0%
same,%Inh,CDKL1,17%
same,%Inh,CDKL2,22%
same,%Inh,CDKL3,0%
Fc1ccc(-c2nc[nH]c2-c2ccncc2)cc1 [SB-217360],%Inh,CAMK4,0%
same,%Inh,CAMKK1,0%
same,%Inh,CAMKK2,1%
same,%Inh,CASK,13%
same,%Inh,CDC2L1,0%
same,%Inh,CDC2L2,0%
same,%Inh,CDC2L5; [1],0%
same,%Inh,CDK11,0%
same,%Inh,CDK2,0%
same,%Inh,CDK3,0%
same,%Inh,CDK4-cyclinD1; [1],0%
same,%Inh,CDK4-cyclinD3; [1],0%
same,%Inh,CDK4; [1],15%
same,%Inh,CDK5,0%
same,%Inh,CDK7,0%
same,%Inh,CDK8,38%
same,%Inh,CDK9,0%
same,%Inh,CDKL1,12%
same,%Inh,CDKL2,16%
same,%Inh,CDKL3,2%
Cc1c(Cn2c(C)c(C)n3c(=O)cc(N4CCOCC4)nc23)cccc1C(F)(F)F [GSK2328680],%Inh,CAMK4,0%
same,%Inh,CAMKK1,0%
same,%Inh,CAMKK2,10%
same,%Inh,CASK,16%
same,%Inh,CDC2L1,0%
same,%Inh,CDC2L2,14%
same,%Inh,CDC2L5; [1],0%
same,%Inh,CDK11,0%
same,%Inh,CDK2,2%
same,%Inh,CDK3,7%
same,%Inh,CDK4-cyclinD1; [1],0%
same,%Inh,CDK4-cyclinD3; [1],0%
same,%Inh,CDK4; [1],0%
same,%Inh,CDK5,0%
same,%Inh,CDK7,0%
same,%Inh,CDK8,34%
same,%Inh,CDK9,0%
same,%Inh,CDKL1,100%
same,%Inh,CDKL2,6%
same,%Inh,CDKL3,0%
CS(=O)(=O)Cc1ccc(Nc2nccc(-c3c(-c4cccc(NC(=O)C5CCCCC5)c4)nn4ncccc34)n2)cc1 [GSK350559],%Inh,CAMK4,0%
same,%Inh,CAMKK1,0%
same,%Inh,CAMKK2,0%
same,%Inh,CASK,34%
same,%Inh,CDC2L1,0%
same,%Inh,CDC2L2,27%
same,%Inh,CDC2L5; 1 µM,30%
same,%Inh,CDK11,0%
same,%Inh,CDK2,0%
same,%Inh,CDK3,0%
same,%Inh,CDK4-cyclinD1; 1 µM,15%
same,%Inh,CDK4-cyclinD3; 1 µM,18%
same,%Inh,CDK4; 1 µM,18%
same,%Inh,CDK5,4%
same,%Inh,CDK7,6%
same,%Inh,CDK8,0%
same,%Inh,CDK9,0%
same,%Inh,CDKL1,0%
same,%Inh,CDKL2,5%
same,%Inh,CDKL3,0%
